Consider 48 compounds from PubChem BioAssay (EPA / NIEHS).

The nature of assay [1]: ACEA_ER_AUC_viability: ACEA Biosciences xCELLigence Real-Time Cell Analysis on Estrogen Receptor Agonism for Viability (AID 2283782).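 Note: hit means loss of impedance signal meaning reduced cell growth or viability.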 The essentials: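 Continuous-exposure impedance cell analysis uses T-47D cells in charcoal-stripped serum, eight 1:4 dilutions topping at 100 uM final, biological duplicate. Area under the growth curve at 80 h is fitted against DMSO baseline.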

The target of assay [2] is chicken Estrogen Receptor (ESR1), ESR1 (gene 396099) (UniProt P06212). As to the kind of experiment: ATG_chERa_XSP1: Attagene TRANS-FACTORIAL Multi-Species (XSP1) HepG2 Assay for chicken Estrogen Receptor (ESR1) (AID 2283779). The essentials:
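Gain-of-signal reporter transcription, relative to DMSO, was scored in transiently transfected HepG2 cells after a 24 h dose. Fluorescence intensity of amplified, digested reporter cDNA fragments served as the endpoint.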

Assay [3] concerns the target Estrogen receptor (Homo sapiens) (UniProt P03372). As to the kind of experiment: ATG_hERa_XSP1: Attagene TRANS-FACTORIAL Multi-Species (XSP1) HepG2 Assay for human Estrogen Receptor (ESR1) (AID 2283780). The method, boiled down:
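Reporter transcripts from multiplexed GAL4-UAS units driven by NR-Gal4 chimeras in transiently transfected HepG2 were measured by RT-PCR with capillary electrophoresis 24 h post-dose, with 3 nM 6-alpha-fluorotestosterone present; gain-of-signal relative to DMSO.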

The test system of assay [4] is turtle Estrogen Receptor (ESR1), gene 101933533. Description: ATG_trERa_XSP1: Attagene TRANS-FACTORIAL Multi-Species (XSP1) HepG2 Assay for turtle Estrogen Receptor (ESR1) (AID 2283781). The method, boiled down: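 Cell-based chimeric NR-Gal4 transactivation; HepG2; 24 h dosing; mRNA reporter detected by RT-PCR and capillary electrophoresis fluorescence.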
The target in assay [5] is AR (gene 367) (UniProt P10275). As to the kind of experiment: ACEA_AR_antagonist_80hr: ACEA Biosciences xCELLigence Real-Time Cell Analysis on Androgen Receptor Antagonism for Proliferation (AID 2283787).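 Note: 22Rv1 human prostate cancer cells with growth followed by electrical impedance; hits lower the impedance growth signal relative to DMSO.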 The method, boiled down:
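Using 22Rv1 cells held in assay medium, we dosed compounds (100 uM maximum final, 1:4 serial, eight points, 0.5% DMSO at top) and recorded cell-electrode impedance; the 80 hr timepoint was analyzed against DMSO.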

The target in assay [6] is Estrogen receptor beta (Homo sapiens) (UniProt Q92731). Description: ATG_hERb_XSP1: Attagene TRANS-FACTORIAL Multi-Species (XSP1) HepG2 Assay for human Estrogen Receptor (ESR2) (AID 2283788). The method, boiled down:
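Multiplexed trans-activation in transfected HepG2: ERβ-Gal4 reporter transcripts after 24 h treatment, detected by RT-PCR plus capillary electrophoresis.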

In assay [7] the target is GAL4 Transcription Factor (Internal Marker), GAL4 (gene 855828) (UniProt P04386). As to the kind of experiment: ATG_GAL4_XSP1: Attagene TRANS-FACTORIAL Multi-Species (XSP1) HepG2 Assay for GAL4 Transcription Factor (Internal Marker) (AID 2283789). The method, boiled down:
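This background-control endpoint measures GAL4-driven reporter mRNA via RT-PCR and capillary electrophoresis of labelled fragments. Transiently transfected HepG2 cells were treated 24 h, with 3 nM 6-alpha-fluorotestosterone included, and gain-of-signal was fitted against DMSO.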

Assay [8] deals with zebrafish Estrogen Receptor (ESR2A), gene 317734. As to the kind of experiment: ATG_zfER2a_XSP1: Attagene TRANS-FACTORIAL Multi-Species (XSP1) HepG2 Assay for zebrafish Estrogen Receptor (ESR2A) (AID 2283778). The essentials: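 Gain-of-signal reporter transcription readout from GAL4-UAS units in transiently transfected HepG2 cells, 24 h exposure, 3 nM 6-alpha-fluorotestosterone co-present. Detection by RT-PCR with capillary electrophoresis fluorescence.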

Assay [9] is described as follows: STM_H9_NormalizedViability: Cytotoxicity Assessment at 120 hours in the Stemina devTOX quickPredict H9 human embryonic stem cell (hESC)-based Assay (AID 2283784). The essentials:
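Here, H9 cells received test compound with daily medium renewal. Each plate included methotrexate references (1uM, 5 nM), 0.1% DMSO and media blanks; CellTiter-Fluor RFU was normalized to DMSO.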

Assay [10] has as its target AR (gene 367) (UniProt P10275). Description: ACEA_AR_agonist_80hr: ACEA Biosciences xCELLigence Real-Time Cell Analysis on Androgen Receptor Agonism for Proliferation (AID 2283783).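 Note: hits increase impedance growth signal above DMSO baseline.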 The method, boiled down: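 Real-time cell-growth kinetics were recorded by electrode impedance in 22Rv1 cells exposed to test chemicals up to 100 uM final; the 80 h timepoint served as the readout, fitted upward relative to DMSO controls, in biological duplicate.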

Records with an inconclusive call do not appear. Activity calls are given as the source filed them. Rule for the calls: active = hit-call score of the fitted dose curve at least 0.9, where 1 is the maximum; inconclusive = response in the unintended direction; inactive = score below 0.9.

AR (gene 367), sequence (P10275 whole entry, looked up): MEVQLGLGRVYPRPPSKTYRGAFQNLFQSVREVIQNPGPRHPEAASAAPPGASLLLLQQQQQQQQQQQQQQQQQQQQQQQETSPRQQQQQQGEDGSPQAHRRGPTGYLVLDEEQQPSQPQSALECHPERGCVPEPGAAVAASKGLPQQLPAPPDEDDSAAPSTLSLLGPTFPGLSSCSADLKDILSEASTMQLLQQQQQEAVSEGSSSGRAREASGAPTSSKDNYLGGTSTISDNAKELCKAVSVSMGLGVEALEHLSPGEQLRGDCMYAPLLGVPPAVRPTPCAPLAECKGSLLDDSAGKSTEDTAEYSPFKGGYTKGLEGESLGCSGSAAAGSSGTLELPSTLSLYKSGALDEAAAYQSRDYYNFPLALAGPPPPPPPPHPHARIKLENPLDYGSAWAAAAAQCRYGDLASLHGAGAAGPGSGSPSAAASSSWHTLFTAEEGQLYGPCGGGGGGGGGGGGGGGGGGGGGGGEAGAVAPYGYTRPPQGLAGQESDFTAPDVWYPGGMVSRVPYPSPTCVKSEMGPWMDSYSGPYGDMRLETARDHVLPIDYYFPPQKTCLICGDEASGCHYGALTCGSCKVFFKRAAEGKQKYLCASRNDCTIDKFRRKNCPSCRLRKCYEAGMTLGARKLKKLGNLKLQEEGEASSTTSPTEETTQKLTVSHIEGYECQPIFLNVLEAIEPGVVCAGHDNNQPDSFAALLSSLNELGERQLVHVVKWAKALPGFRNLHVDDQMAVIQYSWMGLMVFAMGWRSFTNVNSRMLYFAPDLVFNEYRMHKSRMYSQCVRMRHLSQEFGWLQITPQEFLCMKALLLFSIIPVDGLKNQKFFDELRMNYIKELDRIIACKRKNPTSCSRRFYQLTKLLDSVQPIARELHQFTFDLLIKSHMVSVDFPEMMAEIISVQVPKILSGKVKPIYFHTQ
Estrogen receptor beta (Homo sapiens), sequence (Q92731 whole entry, looked up, the tested form may be a part): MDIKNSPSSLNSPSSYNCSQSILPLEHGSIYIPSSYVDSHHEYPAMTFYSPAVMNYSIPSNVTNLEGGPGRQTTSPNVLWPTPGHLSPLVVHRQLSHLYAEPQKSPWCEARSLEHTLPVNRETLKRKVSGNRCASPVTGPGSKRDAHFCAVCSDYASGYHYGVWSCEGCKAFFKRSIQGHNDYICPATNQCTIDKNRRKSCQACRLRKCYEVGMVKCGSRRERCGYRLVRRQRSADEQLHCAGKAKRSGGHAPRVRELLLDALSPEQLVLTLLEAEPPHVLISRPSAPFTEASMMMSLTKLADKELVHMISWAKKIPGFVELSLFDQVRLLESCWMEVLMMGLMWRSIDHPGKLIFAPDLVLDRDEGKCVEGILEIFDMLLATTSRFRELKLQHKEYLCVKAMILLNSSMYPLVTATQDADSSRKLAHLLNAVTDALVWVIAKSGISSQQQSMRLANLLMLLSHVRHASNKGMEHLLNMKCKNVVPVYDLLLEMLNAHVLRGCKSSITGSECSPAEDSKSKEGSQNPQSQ
Estrogen receptor (Homo sapiens), sequence (P03372 whole entry, looked up, the tested form may be a part): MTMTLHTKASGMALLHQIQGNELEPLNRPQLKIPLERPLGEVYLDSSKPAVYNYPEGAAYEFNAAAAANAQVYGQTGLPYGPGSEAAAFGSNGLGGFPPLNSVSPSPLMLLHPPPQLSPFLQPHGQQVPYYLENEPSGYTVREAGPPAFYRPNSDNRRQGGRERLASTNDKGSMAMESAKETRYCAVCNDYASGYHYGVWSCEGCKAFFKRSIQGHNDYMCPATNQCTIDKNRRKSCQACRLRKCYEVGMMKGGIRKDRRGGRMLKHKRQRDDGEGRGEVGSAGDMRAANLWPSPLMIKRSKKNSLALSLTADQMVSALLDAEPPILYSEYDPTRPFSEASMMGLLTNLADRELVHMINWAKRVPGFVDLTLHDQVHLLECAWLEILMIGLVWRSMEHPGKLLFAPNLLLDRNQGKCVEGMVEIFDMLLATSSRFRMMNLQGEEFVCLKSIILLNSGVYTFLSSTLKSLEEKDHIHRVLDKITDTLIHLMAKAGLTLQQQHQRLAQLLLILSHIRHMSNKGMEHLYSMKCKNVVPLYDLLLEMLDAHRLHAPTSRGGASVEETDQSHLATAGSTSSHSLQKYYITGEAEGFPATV
chicken Estrogen Receptor (ESR1), ESR1 (gene 396099), sequence (P06212 whole entry, looked up, the tested form may be a part): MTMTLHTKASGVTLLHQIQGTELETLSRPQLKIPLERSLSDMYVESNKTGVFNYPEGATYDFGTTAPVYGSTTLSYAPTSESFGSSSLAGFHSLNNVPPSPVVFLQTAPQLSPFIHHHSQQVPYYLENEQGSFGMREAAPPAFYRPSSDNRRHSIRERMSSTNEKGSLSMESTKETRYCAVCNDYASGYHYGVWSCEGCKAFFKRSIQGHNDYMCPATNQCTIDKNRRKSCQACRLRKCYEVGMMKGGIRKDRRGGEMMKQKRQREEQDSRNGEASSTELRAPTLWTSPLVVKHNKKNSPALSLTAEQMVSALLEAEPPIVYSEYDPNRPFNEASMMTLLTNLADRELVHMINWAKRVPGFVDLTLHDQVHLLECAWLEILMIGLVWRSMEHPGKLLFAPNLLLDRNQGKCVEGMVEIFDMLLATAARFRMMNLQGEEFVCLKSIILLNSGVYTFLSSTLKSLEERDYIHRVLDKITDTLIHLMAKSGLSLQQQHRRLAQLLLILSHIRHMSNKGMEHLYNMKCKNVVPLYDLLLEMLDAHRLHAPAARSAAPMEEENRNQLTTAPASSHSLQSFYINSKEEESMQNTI
GAL4 Transcription Factor (Internal Marker), GAL4 (gene 855828), sequence (P04386 whole entry, looked up, the tested form may be a part): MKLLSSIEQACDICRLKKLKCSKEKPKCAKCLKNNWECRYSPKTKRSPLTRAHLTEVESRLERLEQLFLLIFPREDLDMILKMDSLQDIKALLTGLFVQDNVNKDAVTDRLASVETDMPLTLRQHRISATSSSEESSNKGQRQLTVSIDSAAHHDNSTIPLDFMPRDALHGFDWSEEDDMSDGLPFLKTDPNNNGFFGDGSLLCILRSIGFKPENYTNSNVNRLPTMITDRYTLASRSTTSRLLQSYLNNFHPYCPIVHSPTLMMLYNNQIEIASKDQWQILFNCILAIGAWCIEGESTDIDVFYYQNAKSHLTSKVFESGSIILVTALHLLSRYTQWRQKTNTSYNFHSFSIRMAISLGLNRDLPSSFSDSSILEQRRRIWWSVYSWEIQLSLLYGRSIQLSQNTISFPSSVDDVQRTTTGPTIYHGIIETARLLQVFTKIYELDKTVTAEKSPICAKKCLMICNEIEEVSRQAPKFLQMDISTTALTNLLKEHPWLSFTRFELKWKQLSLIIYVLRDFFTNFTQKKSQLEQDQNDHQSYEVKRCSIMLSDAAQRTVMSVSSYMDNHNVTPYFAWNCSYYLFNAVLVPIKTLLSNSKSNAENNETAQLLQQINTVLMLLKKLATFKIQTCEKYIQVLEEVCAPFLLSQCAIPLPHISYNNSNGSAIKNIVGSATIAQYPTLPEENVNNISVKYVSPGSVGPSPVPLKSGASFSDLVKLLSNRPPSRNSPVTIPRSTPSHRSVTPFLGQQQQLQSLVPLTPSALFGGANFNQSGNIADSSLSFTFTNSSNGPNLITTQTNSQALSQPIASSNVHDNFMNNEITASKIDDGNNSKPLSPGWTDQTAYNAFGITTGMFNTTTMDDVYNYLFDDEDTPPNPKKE

Turning to `OC[C@H]1O[C@@](CO)(O[C@H]2O[C@H](CO)[C@@H](O)[C@H](O)[C@H]2O)[C@@H](O)[C@@H]1O`, the call in [1] was inactive.
In general, AC50 refers to the concentration giving half of the maximal activity seen. Consider `S=P(N1CC1)(N1CC1)N1CC1`, for which the AC50 in [1] is 69 µM (active).
With `C=CCc1cc(S(=O)(=O)c2ccc(O)c(CC=C)c2)ccc1O`, the AC50 in [2] is 1.19 µM (active); in assay [3], 1.36 µM (active); in [4], 1 µM (active); in assay [1], 76.7 µM (active); in assay [5], 26.2 µM (active). Also, the compound was classed as inactive in assay [6] and in assay [7].
For the compound `FC(F)C(F)(F)COCC1CO1` (stereo unspecified), in [1], the result was inactive.
Still for that read-out and setting: the same measure for `O=C(Cl)C(F)(F)C(F)(F)C(F)(F)C(=O)Cl`: “inactive”; for `O=C(O)c1ccc2c(c1)nc(C(=O)NC1CCN(C3CC3)CC1)n2Cc1cc(-c2ccc(Cl)s2)on1`: “inactive”.
Still for that read-out and setting: with `OCCC(F)(F)C(F)(F)C(F)(F)C(F)(F)F` the entry was “inactive”.
For `CCCCN1C(=O)[C@@H]([C@H](O)C2CCCCC2)NC(=O)C12CCN(Cc1ccc(Oc3ccc(C(=O)O)cc3)cc1)CC2`, the AC50 in [1] was 64.6 µM (active).
Same read-out and setting: the same measure for `CCc1ccc(O)c(C(C)(C)C)c1`: 25.5 µM (active).
`Cc1cccc(O)c1C`: the call in assay [1] was inactive.
Same read-out and setting: the same measure for `CCOC(N)=O`: “inactive”.
In the case of `OC(O)(C(F)C(O)(O)C(F)(F)F)C(F)(F)F`, the AC50 in assay [1] was 75 µM (active).
Turning to `O=C(O)c1cccc(C[C@@H]2COc3ccc(OCc4nc5cc(F)ccc5s4)cc3[C@@H]2O)c1`, in assay [1], the compound was classed as inactive.
Regarding `OCc1c[nH]c2ccccc12`, the AC50 in assay [1] was 87 µM (active).
Regarding `NC(=O)NN=Cc1ccc([N+](=O)[O-])o1`, the result in [1] was inactive.
As for `FC(F)=C(F)C(F)(F)C(F)(F)C(F)(F)C(F)(F)C(F)(F)C(F)(F)F`, the result in assay [1] was inactive.
Still for that read-out and setting: the same measure for `FC(F)(F)COC(OCC(F)(F)F)OCC(F)(F)F`: “inactive”.
With `Cn1c(=O)c2[nH]cnc2n(C)c1=O`, the call in [1] was inactive.
On the same count and under the same terms, the same measure for `C[C@@H](Oc1ccc(CNC(=O)c2cccnc2Oc2ccc3c(c2)OCO3)c(F)c1)C(=O)O`: “inactive”.
With `O=C(N[C@H](CO)[C@H](O)c1ccc([N+](=O)[O-])cc1)C(Cl)Cl`, the AC50 in assay [1] is 73.2 µM (active).
Regarding `CC(C)C(=O)Nc1ccc([N+](=O)[O-])c(C(F)(F)F)c1`, the outcome in assay [8], in [2], in assay [3] and in assay [6] was inactive. In assay [9], the AC50 was 65.6 µM (active).
Take `OC[C@H]1O[C@@H]2O[C@H]3[C@H](O)[C@@H](O)[C@@H](O[C@H]4[C@H](O)[C@@H](O)[C@@H](O[C@H]5[C@H](O)[C@@H](O)[C@@H](O[C@H]6[C@H](O)[C@@H](O)[C@@H](O[C@H]7[C@H](O)[C@@H](O)[C@@H](O[C@H]1[C@H](O)[C@H]2O)O[C@@H]7CO)O[C@@H]6CO)O[C@@H]5CO)O[C@@H]4CO)O[C@@H]3CO`: the compound was called inactive in assay [1].
For `CCCc1ccccc1`, the compound was classed as inactive in assay [1].
On the same count and under the same terms, the same measure for `NCC(F)(F)C(F)(F)C(F)(F)C(F)(F)F`: “inactive”.
Same read-out and setting: the same measure for `O=S(=O)(O)CCC(F)(F)C(F)(F)C(F)(F)C(F)(F)C(F)(F)C(F)(F)F`: “inactive”.
As for `COc1cc(C(C)C)c2c(c1)S(=O)(=O)N(COc1cc(=O)n3cccc(OCCN4CCCCC4)c3n1)C2=O`, the AC50 in assay [1] is 17.4 µM (active); in assay [5], 18 µM (active). Besides, the call in assay [10] was inactive.
With `Cn1cc[nH]c1=S`, the outcome in assay [1] and in assay [9] was inactive.
Turning to `O=C1CN(N=Cc2ccc([N+](=O)[O-])o2)C(=O)N1`, the AC50 in assay [9] is 3.4 µM (active).
For the compound `COc1cc2c(c(OC)c1OC)-c1ccc(OC)c(=O)cc1[C@@H](NC(C)=O)CC2`, the AC50 was 0.00238 µM (active) in [1], 0.0165 µM (active) in assay [9] and 0.00409 µM (active) in [5]. For the same compound, the outcome in assay [10] was inactive.
In the same order, the values of `CCN(CC)C(=S)SSC(=S)N(CC)CC` are 25.4 µM (active), 0.309 µM (active), 25.6 µM (active) and “inactive”.
For the compound `Cc1nc(-c2ccccn2)ncc1C(=O)Nn1cc(C)c2cc(F)ccc21`, in assay [10], the AC50 was 0.000427 µM (active). The result in assay [9] was inactive.
In the case of `OCc1ccccc1`, the result in assay [5] was inactive.
With `CCCCOC(=O)c1ccccc1`, the result in assay [10] was inactive.
On to `CCCCC(CC)C(=O)OCCOCCOCCOC(=O)C(CC)CCCC` (stereo unspecified), for which the compound was classed as inactive in assay [10]. Also, the AC50 in assay [5] is 65.8 µM (active).
With `CCCCCCOC(=O)CC(CC(=O)OCCCCCC)(OC(=O)CCC)C(=O)OCCCCCC`, the call in assay [10] and in assay [5] was inactive.
With `CC[C@H](C)C(=O)O[C@H]1C[C@H](O)C=C2C=C[C@H](C)[C@H](CC[C@@H](O)C[C@@H](O)CC(=O)O)[C@H]21`, the result in assay [9] was inactive.
Same read-out and setting: the same measure for `NC(=O)N1c2ccccc2C=Cc2ccccc21`: “inactive”.
Turning to `CCCCCCCCCCCCCCCCOS(=O)(=O)O`, the result in assay [1] and in [10] was inactive. For the same compound, the AC50 in assay [5] was 46.2 µM (active).
Turning to `COS(C)(=O)=O`, in assay [9], the concentration at half-maximal activity (AC50) was 70.5 µM (active).
As to `CCc1cccc(CC)c1N`, the call in assay [10] was inactive. The AC50 in [5] is 7.11 µM (active).
For the compound `Nc1ccn([C@@H]2O[C@H](CO)[C@@H](O)[C@@H]2O)c(=O)n1`, the AC50 in [9] was 0.27 µM (active).
For the compound `O=S1(=O)CCCO1`, the outcome in assay [9] was inactive.
As for `CCCCCCCCCC`, the result in [1] and in [9] was inactive.
`O=c1[nH]cnc2c1ncn2[C@H]1CC[C@@H](CO)O1`: the outcome in assay [9] was inactive.
As for `OCCOCCOCCO`, the compound was classed as inactive in assay [10] and in [5].
Turning to `COCc1nnc(-c2ccc[n+]([O-])c2)n1-c1c(Cl)c(Cl)cc2[nH]c(=O)c(=O)[nH]c12`, the compound was called inactive in assay [5].
On to `CCCC(CCC)C(=O)O`, for which the AC50 in [9] is 340 µM (active).
With `Cc1ncc([C@@H](CCCCCCc2ccc3c(n2)NCCC3)CC(=O)O)cn1`, the AC50 in assay [1] is 0.00382 µM (active). In assay [9], the outcome was inactive.
